Data on 12 compounds can be found in PubChem BioAssay (Tox21).

Test [1] in a line: Human pregnane X receptor (PXR) small molecule agonists, qHTS cell viability counter screen (AID 1346977). Note: nearly all actives have a fitted effect of over 50% in size. Note: potency is the fitted concentration of half-maximal effect. The procedure, abridged: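 In each well, the PXR reporter HepG2 line was checked for viability: CellTiter-Fluor reagent added 23hr post-dosing, fluorescence read after 1hr incubation at 37C.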
Background: In qHTS, concentration-response curves come from the screen itself.

Test [2] can be described thus: Caspase-3/7 induction in HepG2 cells by small molecules, qHTS assay (AID 1346978). Note: nearly all actives have a fitted effect of over 15% in size. Note: potency is the fitted concentration of half-maximal effect. The procedure, abridged:
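Caspase-3/7 induction was measured by Caspase-Glo 3/7 luminescence (30 min, room temperature) after a 17 hr compound exposure of wild-type HepG2 cells seeded at 2,000 per well and pre-incubated 5 hr.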

The nature of test [3]: Caspase-3/7 induction in CHO-K1 cells by small molecules, qHTS cell viability counter screen (AID 1346979). Note: nearly all actives have a fitted effect of over 35% in size. Note: potency is the fitted concentration of half-maximal effect. The procedure, abridged: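 Following a 5hr settling period, CHO-K1 cells at 1,500 per well received DMSO-dissolved compounds. Cell viability was quantified 16hr later by CellTiter-Fluor fluorescence, measured after 1hr with reagent at 37C.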
Test [4] is described as follows: Caspase-3/7 induction in CHO-K1 cells by small molecules, qHTS assay (AID 1346980). Note: nearly all actives have a fitted effect of over 15% in size. The gist of the method: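 Luminescent Caspase-Glo 3/7 read (30min, room temperature) quantified apoptosis induction. Cells were wild-type CHO-K1, treated with compound for 17hr at 37 C and 5% CO2.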
The nature of test [5]: Caspase-3/7 induction in HepG2 cells by small molecules, qHTS cell viability counter screen (AID 1346981). Note: nearly all actives have a fitted effect of over 30% in size. Note: potency is the fitted concentration of half-maximal effect. The gist of the method:
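Fluorescence read-out of live-cell protease activity (CellTiter-Fluor) after 1 hr with reagent. This was measured in the same wells as the caspase-3/7 luminescence, on HepG2 cells exposed to DMSO-dissolved compounds for 16 hr at 37 C.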

In test [6] the target is Nuclear receptor subfamily 1 group I member 2 (Homo sapiens) (UniProt O75469). The experiment in a line: Human pregnane X receptor (PXR) small molecule agonists, qHTS assay (AID 1346982). Note: nearly all actives have a fitted effect of over 35% in size. Note: potency is the fitted concentration of half-maximal effect. The gist of the method:
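HepG2 PXR-Luc reporter line, 5% charcoal-stripped FBS; 5 hr pre-incubation, compound (DMSO) 24 hr at 37 C/5% CO2; ONE-Glo 30 min RT; luminescence read-out.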

Test [7] addresses Cytochrome P450 2C19 (Homo sapiens) (UniProt P33261). In words: Cytochrome P450 Family 2 Subfamily C Member 19 (CYP2C19) small molecule antagonists: luciferase reporter qHTS assay (AID 1671197). Note: nearly all actives have a fitted effect of over 65% in size. Note: potency is the fitted concentration of half-maximal effect. The procedure, abridged:
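First, compounds are pinned into enzyme-substrate mix and held 10 min at room temperature. Second, NADPH regeneration solution is added and plates incubate 1 h at 37C. Third, detection reagent is added and luminescence read after 20 min.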
A general note: In a reporter assay the amount or activity of a reporter protein is the signal.

Test [8] has as its target Cytochrome P450 2C9 (Homo sapiens) (UniProt P11712). In words: Cytochrome P450 Family 2 Subfamily C Member 9 (CYP2C9) small molecule antagonists: luciferase reporter qHTS assay (AID 1671198). Note: nearly all actives have a fitted effect of over 50% in size. Note: potency is the fitted concentration of half-maximal effect. The procedure, abridged:
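Enzyme-substrate mix preincubated with compound 10 min at room temperature; reaction started with NADPH regeneration solution, 1 h 37C. Luminescent luciferin product read after 20 min detection reagent.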

Test [9] has as its target Voltage-gated inwardly rectifying potassium channel KCNH2 (Homo sapiens) (UniProt Q12809). The experiment in a line: Human Ether-a-go-go-Related Gene (hERG) channel small molecule antagonists: fluorescence cell-based qHTS assay (AID 1671200).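 Note: hERG-expressing U2OS cells given a thallium stimulus after FluxOR II dye loading; series mostly up to about 77 µM; nearly all actives have a fitted effect of over 50% in size.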 The gist of the method: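 In this thallium-flux screen, overnight-cultured U2OS cells bearing the channel are dye-loaded in darkness for an hour, rested 10 min at room temperature, and then monitored kinetically at 480/540 nm for two minutes post-stimulus.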
In general terms: hERG is a cardiac potassium channel; its block is linked to QT prolongation.

Test [10] has as its target Cytochrome P450 3A4 (Homo sapiens) (UniProt P08684). The experiment in a line: Cytochrome P450 Family 3 Subfamily A Member 4 (CYP3A4) small molecule antagonists: luciferase reporter qHTS assay (AID 1671201). Note: nearly all actives have a fitted effect of over 50% in size. Note: potency is the fitted concentration of half-maximal effect. The gist of the method:
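CYP3A4 activity was followed with a P450-Glo proluciferin substrate. Test compounds in DMSO were preincubated 10 min; NADPH regeneration then ran 1 h, and light output was read 20 min after detection reagent.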

The target of test [11] is Cytochrome P450 1A2 (Homo sapiens) (UniProt P05177). In words: Cytochrome P450 Family 1 Subfamily A Member 2 (CYP1A2) small molecule antagonists: luciferase reporter qHTS assay (AID 1671199). Note: nearly all actives have a fitted effect of over 50% in size. Note: potency is the fitted concentration of half-maximal effect. The procedure, abridged: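 Luminescence readout (relative luminescence units) after luciferin detection reagent, 20 min RT. Preceded by 1 h room-temperature CYP1A2 reaction with NADPH regeneration solution following 10 min compound preincubation with enzyme and proluciferin substrate. Furafylline positive control.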

Test [12] concerns the target Cytochrome P450 2D6 (Homo sapiens) (UniProt P10635). In words: Cytochrome P450 Family 2 Subfamily D Member 6 (CYP2D6) small molecule antagonists: luciferase reporter qHTS assay (AID 1671196). Note: nearly all actives have a fitted effect of over 50% in size. Note: potency is the fitted concentration of half-maximal effect. The procedure, abridged: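 Luminogenic proluciferin substrate, CYP2D6 enzyme; 10 min RT preincubation with compound, NADPH regeneration system added, 1 h RT. Stop/detection reagent, 20 min RT, luminescence read (RLU). Signal proportional to CYP activity.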

The target in test [13] is Nuclear receptor subfamily 1 group I member 2 (Rattus norvegicus) (UniProt Q9R1A7). In words: Rat pregnane X receptor (rPXR) activation by small molecules, qHTS assay (AID 1346983). Note: nearly all actives have a fitted effect of over 20% in size. Conditions: rPXR luciferase reporter cells, One-Glo luminescence, 24 h; max activation: hits give high values. The gist of the method:
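Luminescent readout (One-Glo luciferase, 30 min room temperature) followed 24 hr compound treatment at 37 C of rPXR cells plated 2,000 per well and preincubated 5hr; qHTS format with compounds delivered in DMSO.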

SMILES strings stand for the structures. Unmarked numbers belong to inactive results. Results filed as inconclusive are left out. The source made the active and inactive calls. Calls come from the whole dose curve; as a rule, active = well fitted curve in the direction sought with a large enough effect in the repeat runs; inconclusive = weak or mixed curves; inactive = no such curve, though single readings can be large; an effect the other way counts as inactive or inconclusive.
% is set by controls: 0 for no effect and ±100 for the full control effect.

Cytochrome P450 1A2 (Homo sapiens), sequence (P05177 whole entry, looked up): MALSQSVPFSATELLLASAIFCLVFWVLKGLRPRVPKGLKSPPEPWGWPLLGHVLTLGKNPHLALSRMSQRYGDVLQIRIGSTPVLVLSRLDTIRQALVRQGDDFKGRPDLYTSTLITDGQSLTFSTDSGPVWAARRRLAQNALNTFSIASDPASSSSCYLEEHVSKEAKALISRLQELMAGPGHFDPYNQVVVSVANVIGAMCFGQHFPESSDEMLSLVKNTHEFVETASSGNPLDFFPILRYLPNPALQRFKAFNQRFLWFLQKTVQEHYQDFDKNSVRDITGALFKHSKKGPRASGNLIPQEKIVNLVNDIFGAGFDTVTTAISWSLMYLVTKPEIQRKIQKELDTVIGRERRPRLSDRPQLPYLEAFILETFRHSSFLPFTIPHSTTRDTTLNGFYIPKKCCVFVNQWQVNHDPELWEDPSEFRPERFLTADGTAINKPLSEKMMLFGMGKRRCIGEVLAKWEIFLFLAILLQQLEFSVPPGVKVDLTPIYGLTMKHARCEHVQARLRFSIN
Cytochrome P450 2C19 (Homo sapiens), sequence (P33261 whole entry, looked up): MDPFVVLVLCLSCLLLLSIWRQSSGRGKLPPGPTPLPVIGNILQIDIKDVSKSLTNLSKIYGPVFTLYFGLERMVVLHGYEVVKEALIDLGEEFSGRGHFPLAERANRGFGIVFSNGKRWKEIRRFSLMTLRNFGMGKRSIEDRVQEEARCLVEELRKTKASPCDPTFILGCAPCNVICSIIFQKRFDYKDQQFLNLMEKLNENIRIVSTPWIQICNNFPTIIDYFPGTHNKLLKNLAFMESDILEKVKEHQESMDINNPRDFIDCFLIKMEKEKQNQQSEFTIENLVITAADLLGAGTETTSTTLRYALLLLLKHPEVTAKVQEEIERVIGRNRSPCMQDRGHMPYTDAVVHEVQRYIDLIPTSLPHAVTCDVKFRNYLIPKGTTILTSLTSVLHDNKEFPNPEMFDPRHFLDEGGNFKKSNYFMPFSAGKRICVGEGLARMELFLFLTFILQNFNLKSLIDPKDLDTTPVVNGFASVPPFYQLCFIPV
Nuclear receptor subfamily 1 group I member 2 (Homo sapiens), sequence (O75469 whole entry, looked up): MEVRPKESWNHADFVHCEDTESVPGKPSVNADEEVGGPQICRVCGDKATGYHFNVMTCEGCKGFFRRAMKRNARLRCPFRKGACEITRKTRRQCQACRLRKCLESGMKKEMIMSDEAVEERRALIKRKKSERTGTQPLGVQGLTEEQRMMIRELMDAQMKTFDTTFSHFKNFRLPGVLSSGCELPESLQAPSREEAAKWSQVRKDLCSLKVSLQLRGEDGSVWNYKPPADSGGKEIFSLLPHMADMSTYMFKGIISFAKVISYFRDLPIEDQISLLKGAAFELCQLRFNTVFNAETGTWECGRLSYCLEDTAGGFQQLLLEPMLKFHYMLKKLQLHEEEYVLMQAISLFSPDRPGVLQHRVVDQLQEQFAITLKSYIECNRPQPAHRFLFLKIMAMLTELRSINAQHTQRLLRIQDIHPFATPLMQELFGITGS
Voltage-gated inwardly rectifying potassium channel KCNH2 (Homo sapiens), sequence (Q12809 whole entry, looked up): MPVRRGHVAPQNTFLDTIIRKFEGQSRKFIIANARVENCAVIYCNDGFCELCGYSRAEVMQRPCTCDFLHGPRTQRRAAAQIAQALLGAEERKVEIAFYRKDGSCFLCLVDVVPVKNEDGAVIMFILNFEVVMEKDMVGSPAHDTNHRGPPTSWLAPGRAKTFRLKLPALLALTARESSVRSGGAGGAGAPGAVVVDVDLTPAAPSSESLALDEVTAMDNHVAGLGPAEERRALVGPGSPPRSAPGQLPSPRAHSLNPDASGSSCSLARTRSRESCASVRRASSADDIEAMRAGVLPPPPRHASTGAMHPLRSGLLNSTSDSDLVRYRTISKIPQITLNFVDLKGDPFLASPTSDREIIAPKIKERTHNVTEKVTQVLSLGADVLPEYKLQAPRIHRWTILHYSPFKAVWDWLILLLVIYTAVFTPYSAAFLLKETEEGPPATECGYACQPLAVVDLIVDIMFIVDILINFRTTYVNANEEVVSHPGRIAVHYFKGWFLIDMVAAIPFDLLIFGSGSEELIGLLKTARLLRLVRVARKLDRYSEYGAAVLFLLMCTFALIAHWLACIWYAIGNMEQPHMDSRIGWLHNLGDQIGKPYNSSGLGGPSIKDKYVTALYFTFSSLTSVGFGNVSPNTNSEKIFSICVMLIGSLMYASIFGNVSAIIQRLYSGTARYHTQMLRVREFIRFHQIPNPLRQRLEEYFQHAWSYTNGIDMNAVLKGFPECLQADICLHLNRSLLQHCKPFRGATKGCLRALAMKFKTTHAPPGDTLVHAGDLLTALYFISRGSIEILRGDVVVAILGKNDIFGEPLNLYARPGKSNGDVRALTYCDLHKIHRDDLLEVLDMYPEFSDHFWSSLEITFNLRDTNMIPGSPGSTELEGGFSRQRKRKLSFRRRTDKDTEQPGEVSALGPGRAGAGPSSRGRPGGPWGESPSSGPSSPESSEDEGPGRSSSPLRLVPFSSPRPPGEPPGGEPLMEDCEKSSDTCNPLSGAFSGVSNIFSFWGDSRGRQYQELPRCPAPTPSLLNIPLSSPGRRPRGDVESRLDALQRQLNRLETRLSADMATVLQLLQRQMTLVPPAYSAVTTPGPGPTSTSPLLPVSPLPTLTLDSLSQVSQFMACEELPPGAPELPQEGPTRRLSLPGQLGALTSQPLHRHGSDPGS
Cytochrome P450 2C9 (Homo sapiens), sequence (P11712 whole entry, looked up): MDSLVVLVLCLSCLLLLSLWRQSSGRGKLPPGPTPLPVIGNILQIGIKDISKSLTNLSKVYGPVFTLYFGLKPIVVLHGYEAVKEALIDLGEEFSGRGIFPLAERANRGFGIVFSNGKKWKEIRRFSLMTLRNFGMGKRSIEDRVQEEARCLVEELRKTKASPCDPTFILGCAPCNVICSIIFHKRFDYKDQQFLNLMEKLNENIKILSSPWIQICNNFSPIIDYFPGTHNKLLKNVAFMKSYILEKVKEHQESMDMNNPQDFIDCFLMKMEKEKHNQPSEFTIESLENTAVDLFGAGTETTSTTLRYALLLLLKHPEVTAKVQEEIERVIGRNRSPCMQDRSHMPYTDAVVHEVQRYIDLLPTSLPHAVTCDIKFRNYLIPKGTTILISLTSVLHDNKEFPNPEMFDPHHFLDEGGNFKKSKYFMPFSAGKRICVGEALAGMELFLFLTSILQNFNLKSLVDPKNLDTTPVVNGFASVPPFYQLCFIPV
Cytochrome P450 3A4 (Homo sapiens), sequence (P08684 whole entry, looked up): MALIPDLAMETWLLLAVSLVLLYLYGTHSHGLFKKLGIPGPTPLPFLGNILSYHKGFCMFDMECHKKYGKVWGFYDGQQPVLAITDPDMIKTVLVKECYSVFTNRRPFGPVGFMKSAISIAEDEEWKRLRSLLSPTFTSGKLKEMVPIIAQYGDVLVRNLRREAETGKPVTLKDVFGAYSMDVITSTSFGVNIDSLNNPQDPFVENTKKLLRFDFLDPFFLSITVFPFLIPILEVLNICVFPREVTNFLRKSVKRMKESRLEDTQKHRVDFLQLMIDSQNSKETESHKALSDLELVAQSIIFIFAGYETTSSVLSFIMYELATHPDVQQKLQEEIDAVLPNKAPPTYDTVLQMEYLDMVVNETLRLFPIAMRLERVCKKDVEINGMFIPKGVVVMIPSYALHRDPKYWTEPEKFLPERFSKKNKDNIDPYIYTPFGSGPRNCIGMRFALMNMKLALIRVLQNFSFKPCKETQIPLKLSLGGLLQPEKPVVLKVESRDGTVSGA
Cytochrome P450 2D6 (Homo sapiens), sequence (P10635 whole entry, looked up): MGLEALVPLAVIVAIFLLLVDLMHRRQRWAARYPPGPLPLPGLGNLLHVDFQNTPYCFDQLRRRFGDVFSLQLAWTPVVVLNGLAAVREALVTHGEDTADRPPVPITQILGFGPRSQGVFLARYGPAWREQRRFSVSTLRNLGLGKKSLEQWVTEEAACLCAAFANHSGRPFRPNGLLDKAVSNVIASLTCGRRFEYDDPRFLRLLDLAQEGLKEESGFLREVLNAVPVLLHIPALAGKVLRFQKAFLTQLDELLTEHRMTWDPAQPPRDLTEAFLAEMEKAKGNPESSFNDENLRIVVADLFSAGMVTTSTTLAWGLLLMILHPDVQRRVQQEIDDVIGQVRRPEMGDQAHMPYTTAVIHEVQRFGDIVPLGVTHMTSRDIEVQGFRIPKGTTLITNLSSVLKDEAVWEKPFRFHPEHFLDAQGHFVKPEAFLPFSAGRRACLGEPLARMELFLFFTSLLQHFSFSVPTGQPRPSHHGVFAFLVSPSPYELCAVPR
Nuclear receptor subfamily 1 group I member 2 (Rattus norvegicus), sequence (Q9R1A7 whole entry, looked up): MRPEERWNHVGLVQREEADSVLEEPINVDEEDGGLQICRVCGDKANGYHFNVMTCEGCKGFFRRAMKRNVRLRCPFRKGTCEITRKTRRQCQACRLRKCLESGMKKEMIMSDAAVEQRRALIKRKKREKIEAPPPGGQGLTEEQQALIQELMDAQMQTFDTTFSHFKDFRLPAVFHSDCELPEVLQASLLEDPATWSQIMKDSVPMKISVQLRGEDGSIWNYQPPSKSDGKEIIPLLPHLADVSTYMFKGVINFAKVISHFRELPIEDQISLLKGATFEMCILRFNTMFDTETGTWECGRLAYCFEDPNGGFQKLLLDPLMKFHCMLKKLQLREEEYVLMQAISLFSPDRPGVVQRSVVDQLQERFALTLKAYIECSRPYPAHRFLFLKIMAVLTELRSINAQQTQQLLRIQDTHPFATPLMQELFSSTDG

With `CCC(C)(C)OC`, the Potency entry in [1], in [2], in [3], in test [4], in [5] and in [6] was “inactive” in each case. In addition, the Potency entry in [7], in [8], in test [9] and in test [10] was “inactive” in each case.

Turning to `C=CC(=O)[O-].C=CC(=O)[O-].[Zn+2]`, the Potency result in test [1], in test [2], in [3], in [4], in [5] and in [6] was “inactive” each time. Besides, the Potency result in [9] was “inactive”. Also, the Potency in test [7] was 27.6 µM (active); in [8], 61.8 µM (active).

For the compound `O=C1c2ccccc2C(=O)c2c(O)c(O)cc(O)c21`, the Potency in [1] was 54.5 µM (active); in test [3], 48.6 µM (active); in test [5] it was 54.5 µM (active); in [8], 63.3 µM (active); in test [11], 35.6 µM (active). Besides, the Potency result in test [2], in test [4], in [6], in [9] and in [10] was “inactive” each time.

With `CCCCCCCCC(CCCCCC)C(=O)O` (stereo unspecified), the Potency result in test [1], in test [2], in [3], in [4], in test [5] and in [6] was “inactive” in each case. For the same compound, the Potency result in test [11], in test [9] and in test [10] was “inactive” throughout. Also, in test [8], the Potency is 25.2 µM (active).

On to `CC(=O)Oc1ccc([N+](=O)[O-])cc1CCl`, for which the Potency was 48.6 µM (active) in [1], 30.6 µM (active) in test [3] and 27.3 µM (active) in test [5]. In addition, the Potency result in test [2], in test [4], in [6], in test [7], in test [11] and in test [9] was “inactive” each time. For the same compound, the Potency result in [10] was “inactive”.

`c1ccc(C[n+]2cccc3ccccc32)cc1`: the Potency entry in [1], in test [2], in test [3], in test [4], in test [5] and in [6] was “inactive” each time. In addition, the Potency entry in test [9] and in test [10] was “inactive” in each case. The Potency in test [7] is 39.9 µM (active).

Turning to `Cc1ccccc1N=C(N)Nc1ccccc1C`, the Potency entry in [1], in test [2], in [3], in test [4], in test [5] and in test [6] was “inactive” in each case. Further, the Potency entry in [7], in test [11] and in test [9] was “inactive” in each case. Moreover, the Potency in test [12] was 0.0156 µM (active).

Regarding `C=C(C)C(=O)OCCOCCOC(=O)C(=C)C`, the Potency entry in test [1], in test [2], in [3], in test [4], in test [5] and in [6] was “inactive” throughout. Besides, the Potency entry in test [10] is “inactive”. Further, the Potency in test [11] is 15.9 µM (active).

With `C=C(C)CCCC(C)CCO` (stereo unspecified), the Potency entry in test [1], in test [2], in test [3], in test [4], in [5] and in test [12] was “inactive” throughout. Further, the Potency in test [6] was 54.5 µM (active); in test [7], 39.9 µM (active); in test [8], 39.9 µM (active); in test [10] it was 28.3 µM (active).

As to `CCCCCCCCCCCCCCN(CCO)CCO`, the Potency was 61.1 µM (active) in test [1]; 30.6 µM (active) in test [2]; 27.3 µM (active) in test [3]; 68.6 µM (active) in test [5]; 12.2 µM (active) in test [6]; 79.6 µM (active) in test [7]. Besides, the values for the Potency in test [8] and in test [11] were 31.7 µM (active) and 17.8 µM (active), respectively. Further, the Potency result in test [4] was “inactive”.

`CCOC(=O)OC(C)OC(=O)[C@@H]1N2C(=O)[C@@H](NC(=O)[C@H](N)c3ccccc3)[C@H]2SC1(C)C` (stereo partly specified): the Potency entry in test [1], in test [2], in [3], in test [4] and in test [5] was “inactive” throughout. Moreover, the max activation in test [13] is 0.482%.

With `CCCCCCCC/C=C\CCCCCCCCO`, the Potency result in [1], in [2], in test [3], in test [4], in [5] and in [12] was “inactive” throughout. The Potency result in test [9] and in [10] was “inactive” throughout. For the same compound, the Potency was 30.6 µM (active) in test [6] and 28.2 µM (active) in [11].
